# Only some compounds are listed: those with a hit (about 4.7% of all), similar ones and a draw of the others.
# VHR inh abs = DUSP3 (human) phosphatase inhibition. inhibition, % at 13.3 µM. recombinant VHR phosphatase, pNPP absorbance. AID 1654. 0.52% of 290,000 active. P51452; in the data active = inhibition above about 50%
# SARS 3CLpro inh = SARS-CoV 3CLpro protease inhibition | 0.14% of 290,000 active | inhibition, % at 6 µM | recombinant SARS-CoV 3CLpro, quenched FRET peptide cleavage | AID 1706 | P0C6X7; in the data active = inhibition above about 12%
# CCHF vOTU inh = CCHFV vOTU protease inhibition; Pep-AMC fluorescence; AID 651958; 0.55% of 370,000 active; inhibition, % at 11.5 µM; note: 0% = vehicle wells with enzyme and 100% = no enzyme wells
# RecA splice inh = blocks M. tuberculosis RecA intein splicing; P9WHJ3; cell-free RecA intein splicing, fluorescence; inhibition, % (concentration not given with the values); 0.75% of 290,000 active; AID 2221; in the data active = inhibition above about 30%;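 note: 0% = vehicle wells and 100% = reference inhibitor control wells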
# Mtb FBA inh = Mtb fructose-bisphosphate aldolase inhibition. purified M. tuberculosis FBA, fluorescence read-out. inhibition, % at 1 µM. 2.3% of 360,000 active. AID 588726; in the data active = inhibition above about 27%;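 note: 0% = vehicle and 100% = reference inhibitor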
# GDH-TPI inh = inhibits GDH-TPI coupling enzymes, artifact for Mtb FBA screen. GDH-TPI coupled enzyme counterscreen, NADH absorbance. inhibition, % at 4.8 µM. 1.2% of 360,000 active. AID 588335;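 note: 0% = DMSO wells and 100% = wells lacking the enzyme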
# * hit, by the source's call; i = inactive; . = no result shown; + = active, no number. Cut-off read from the data, not from the text of the source, unless noted: active = inhibition above about 30%; inactive = the rest.
SMILES,VHR inh abs,SARS 3CLpro inh,CCHF vOTU inh,RecA splice inh,Mtb FBA inh,GDH-TPI inh
CCCCN(C=O)c1c(CC)nc2ccc(C(=O)NCCCn3ccnc3)cn12,.,.,-6.0,.,3.2,0.0
Cc1ccc(/C=N/NC(=O)c2ccc(C(=O)N/N=C/c3ccc(C)s3)o2)s1,32.7,1.5,14.1,-34.0,1.4,67.6*
CC(/C=C1\SC(=S)N(CCCC(=O)Nc2ccc(C(=O)O)c(O)c2)C1=O)=C\c1ccccc1,4.6,8.9,.,25.2,.,.
O=C(OCC(=O)N1CCN(C(=O)c2ccco2)CC1)c1ccccc1NCCO,.,.,-124.3,-13.5,123.7*,7.6
CCc1cc(=O)oc2c(C)c(O)c(CN3CCCCC3)cc12,8.2,4.2,-310.9,i,+,32.0*
Cn1c(=O)c2nncnc2n(C)c1=O,2.9,-0.8,14.5,0.7,-2.1,-2.2
C=CCN(CC=C)C[C@@H]1CSCCS(=O)(=O)N1,.,.,-0.5,.,.,.
COc1ccc(-c2nc(C#N)c(N3CCCCCC3)o2)cc1,-23.4,1.1,-44.8,7.1,193.7*,17.0
O=C(CNc1cccc(S(=O)(=O)N2CCCC2)c1)Nc1cccc(C(F)(F)F)c1,.,.,28.3,.,4.4,10.0
CN(C)CCCNc1oc(-c2cccc(Cl)c2)nc1C#N,27.8,4.3,-68.7,0.7,173.7*,0.9
CC1=C(Nc2ccc(C(=O)O)cc2)C(=O)c2ccccc2C1=O,1.0,7.3,5.4,8.7,-2.8,8.8
N#Cc1c(N)[nH]c(C(=O)c2ccccc2)c1-c1ccc(Cl)cc1,.,.,7.5,.,.,.
O=[N+]([O-])c1ccccc1C(=Nc1ccccc1)c1c(O)cc(O)cc1O,.,.,11.8,.,0.1,32.4*
N#Cc1nc(-c2ccc(Cl)cc2)oc1N1CCCCC1,24.6,-1.8,-94.6,1.4,+,23.5
COc1cc([N+](=O)[O-])ccc1NC(=O)N1CCCCCC1,5.4,2.0,-3.9,0.5,-2.4,7.3
Cc1csc2ncc(C(=O)Nc3ccccc3Cl)c(=O)n12,2.9,-1.4,-3.7,-1.8,2.0,4.3
CCC(=O)N1N=C(c2ccc(NS(C)(=O)=O)cc2)CC1c1ccc(C)cc1 (stereo unspecified),-46.2,1.5,-187.2,-1.0,+,16.9
C[C@H]1CN(S(=O)(=O)C(C)(C)C)[C@@H](CCO)/C1=C\c1ccccc1,.,.,4.8,.,.,.
N#Cc1nc(-c2ccc(F)cc2)oc1NCc1cccc2c1OCO2,16.5,6.7,20.1,-0.2,12.2,4.3
O=C(Cn1c(=O)oc2ccccc21)Nc1ccc(Cl)cc1,30.0,-4.0,3.3,.,1.4,0.8
O=C1Nc2ccccc2N=C(c2ccc3c(c2)OCO3)C1N(C(=O)c1ccnc2ccccc12)c1ccccc1 (stereo unspecified),.,.,14.9,.,2.1,.
CCOC(=O)c1ccc(Nc2cc(C)nc3ncnn23)cc1,3.1,-2.6,1.1,3.0,-0.4,21.3
CC(Oc1ccc(Cl)cc1)C(=O)N/N=C/c1ccsc1 (stereo unspecified),-0.9,-2.5,6.8,-1.9,-0.7,6.5
CC1CC(C)CN(S(=O)(=O)c2cc3c4c(c2)CCC(=O)N4CCC3)C1 (stereo unspecified),.,.,4.1,0.6,0.6,0.3
CC1(C)CC(=O)N(CC(=O)N2CCN(c3cccc(Cl)c3Cl)CC2)c2ccccc2S1(=O)=O,.,.,0.3,.,.,.
SMILES,VHR inh abs,SARS 3CLpro inh,CCHF vOTU inh,RecA splice inh,Mtb FBA inh,GDH-TPI inh
Cc1ccc(NC(=O)CSc2nnc(-c3cc(C)[nH]n3)n2N)c(C)c1,-22.3,0.8,23.5,-1.6,-0.5,3.9
COc1cccc(OC)c1NC(=O)C1CCCN1C(=O)Nc1ccccc1F (stereo unspecified),39.0,-3.8,1.9,-1.4,3.1,-2.2
O=C(NCc1cccnc1)C12CC3CC(CC(Cl)(C3)C1)C2,1.2,4.5,0.2,4.4,3.3,-0.7
O=C(/C=C\Nc1ccc(Br)cc1)c1cccnc1,-11.3,-1.9,10.9,-11.8,-5.9,34.9*
COc1ccc(S(=O)(=O)N2CCN(C/C=C/c3ccccc3)CC2)cc1F,29.8,3.9,-3.9,7.0,-1.1,0.4
Cc1[nH]ccc2c1[nH]c1cc(=O)ccc12,18.6,-5.0,-179.6,-44.3,166.8*,6.7
CCOC(=O)[C@]12CCC=C1N(Cc1ccccc1)C(=O)[C@H](CC(=O)NCCCN1CCCC1=O)C2,.,.,16.5,.,.,.
c1ccc2c(c1)Cn1nnnc1-2,3.1,-2.6,.,-2.1,135.4*,-1.5
CC(C)n1c(=O)c2ccccc2n1Cc1cn(-c2ccccc2)nn1,.,.,-13.3,.,120.3*,.
O=C(O)c1cccc(-c2ccccc2)c1O,.,.,-3.9,.,116.3*,-3.9
CCC(C)(C(=O)Nc1ccc2c(c1)OCCO2)N(C(C)=O)c1ccc(C(N)=O)cc1 (stereo unspecified),30.2,1.2,-6.0,-3.9,-1.3,31.8*
COc1ccc(-c2cc3nc(-c4ccccc4)cc(N4CCC5(CC4)OCCO5)n3n2)cc1,17.0,-0.3,-7.3,-1.5,27.6*,13.9
C[C@H](CO)N1C[C@H](C)[C@H](CN(C)C(=O)Nc2cccc3ccccc23)Oc2ncc(Br)cc2C1=O,.,.,-6.1,.,.,.
COc1ccc(-c2c(NC(C)=O)n(C)c3ccccc3c2=O)cc1,25.2,0.5,-14.8,0.3,25.8,36.1*
CC(C)CCNC(=O)c1cc2c(s1)-c1ccccc1S(=O)(=O)C2,12.5,2.4,-4.0,-1.9,15.5,31.6*
Cc1ccc2c(c1)C1C=CCC1C(C(=O)O)N2 (stereo unspecified),37.2,9.7,.,6.3,.,.
Cc1ccc(/C=N/NC(=O)c2cccnc2)s1,5.4,-4.2,-4.5,2.7,-0.7,3.8
CCCCCCCCN1C(=O)[C@@H](CC(=O)NCCCC)C[C@@]2(C(=O)OC)C1=C[C@H](COCc1ccccc1)O[C@@H]2C,.,.,28.9,.,.,.
O=C(CSc1nc2[nH]c(=O)cc(O)c2s1)Nc1nncs1,.,.,-1.0,.,5.5,-1.8
CCCCn1c(N)c(S(=O)(=O)c2ccc(C)cc2)c2nc3ccccc3nc21,-17.2,0.6,-72.9,-4.6,116.4*,17.9
O=[N+]([O-])c1ccc(O)c(/C=N/Nc2ccccn2)c1,0.4,-2.1,13.2,-8.2,-6.8,38.0*
C[C@H](NC(=O)OC(C)(C)C)C(=O)N/N=C/c1cccc2nccnc12,6.1,-2.8,-4.1,-1.3,7.7,12.9
CCCc1nc2c(=O)n(C)c(=O)[nH]c2n1C,38.9,0.8,6.0,-18.1,8.2,4.1
O=C(NC(=S)NCCOCc1ccc(Cl)cc1)c1cccnc1,-7.0,3.6,-1.2,5.4,0.6,-9.8
CC(=O)c1sc(Nc2ccccn2)nc1C,13.6,-5.5,24.9,0.8,2.1,47.0*
CCCc1[nH]nc2c1C(c1cc(OC)ccc1F)C(C#N)=C(N)O2 (stereo unspecified),4.3,0.5,-4.2,29.9,1.9,-8.1
Cc1cccc(S(=O)(=O)Nc2nc3ccccc3nc2NCC2CCCO2)c1 (stereo unspecified),17.9,1.8,-10.0,-0.8,3.7,33.3*
CCN(CC)c1ccc(/C=N\NC(N)=O)cc1,19.2,-6.4,-20.3,-4.9,26.3,48.1*
CCC(NC(=O)Cn1c(-c2ccccc2)cc(C(C)=O)c1C)c1ccccc1 (stereo unspecified),.,.,3.9,.,.,.
